Test results as given in PubChem BioAssay (NCATS).
Records with an inconclusive call do not appear. Unless noted, calls come from the whole dose curve; as a rule, active = well fitted curve in either direction with a large enough effect (not every such curve was filed as active); inconclusive = small, poorly fitted or top-dose-only effect, or another doubt; inactive = flat fitted curve, though single readings scatter.

How the values were obtained:
[1] = AP1 Signaling Pathway (AID 357); conditions: ME-180 AP-1-bla reporter, EGF-induced, beta-lactamase ratio, 5 h; at 17.2 µM (top of the series) unless noted;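 note: ME-180 reporter cells stimulated with EGF at its EC50 level; % is set by controls: 0 for no effect and ±100 for the full control effect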
Outline: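 In this screen, ME-180 cells in Opti-MEM with 0.5% dialyzed FBS received EC50 EGF and compound titrations for 5 h. AP-1 reporter beta-lactamase was detected via CCF4 ratio, giving AC50 for positive and negative modulators.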

[2] = NFAT Signaling Pathway (AID 444); conditions: Jurkat NFAT-bla M1, carbachol, beta-lactamase ratio, 5 h; at 17.2 µM (top of the series) unless noted;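 note: carbachol stimulus at about its EC50 of 1 µM final; % is set by controls: 0 for no effect and ±100 for the full control effect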
Outline: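 Read-out: CCF4 FRET ratio (460 nm/530 nm) after 1 h RT dye loading, used for %activity and AC50 from titration series. Cells: Jurkat NFAT-β-lactamase/M1 line, treated with compound plus 1 uM carbachol for 5 h, 37 °C.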

[3] = Stat Signaling Pathway (AID 446); conditions: ME-180 (cervical carcinoma) SIE beta-lactamase reporter, IL-6 stimulated, 5 h; at 17.2 µM (top of the series) unless noted;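 note: ME-180 cervical cancer cells given 40 pM IL-6 alongside compound; SIE-controlled beta-lactamase reporter measured as 460/530 nm FRET emission ratio; % is set by controls: 0 for no effect and ±100 for the full control effect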
Outline: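 FRET read-out (405 nm excitation, 460/530 nm emission) of a beta-lactamase reporter under a STAT-inducible element in ME-180 cervical carcinoma cells. Cells with compound receive 40 pM IL-6 for 5 h. Values are normalised to AC90 stimulation and AC90 JAK-inhibitor controls.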

[4] = target: Glucocorticoid receptor (Homo sapiens) (UniProt P04150); test: GR-GFP Redistribution (AID 450;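 active = compounds whose dose series gives a full or clear partial fitted curve of increased nuclear translocation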; note: potency is the fitted concentration of half-maximal effect)
Glucocorticoid receptor (Homo sapiens), sequence (P04150 whole entry, looked up): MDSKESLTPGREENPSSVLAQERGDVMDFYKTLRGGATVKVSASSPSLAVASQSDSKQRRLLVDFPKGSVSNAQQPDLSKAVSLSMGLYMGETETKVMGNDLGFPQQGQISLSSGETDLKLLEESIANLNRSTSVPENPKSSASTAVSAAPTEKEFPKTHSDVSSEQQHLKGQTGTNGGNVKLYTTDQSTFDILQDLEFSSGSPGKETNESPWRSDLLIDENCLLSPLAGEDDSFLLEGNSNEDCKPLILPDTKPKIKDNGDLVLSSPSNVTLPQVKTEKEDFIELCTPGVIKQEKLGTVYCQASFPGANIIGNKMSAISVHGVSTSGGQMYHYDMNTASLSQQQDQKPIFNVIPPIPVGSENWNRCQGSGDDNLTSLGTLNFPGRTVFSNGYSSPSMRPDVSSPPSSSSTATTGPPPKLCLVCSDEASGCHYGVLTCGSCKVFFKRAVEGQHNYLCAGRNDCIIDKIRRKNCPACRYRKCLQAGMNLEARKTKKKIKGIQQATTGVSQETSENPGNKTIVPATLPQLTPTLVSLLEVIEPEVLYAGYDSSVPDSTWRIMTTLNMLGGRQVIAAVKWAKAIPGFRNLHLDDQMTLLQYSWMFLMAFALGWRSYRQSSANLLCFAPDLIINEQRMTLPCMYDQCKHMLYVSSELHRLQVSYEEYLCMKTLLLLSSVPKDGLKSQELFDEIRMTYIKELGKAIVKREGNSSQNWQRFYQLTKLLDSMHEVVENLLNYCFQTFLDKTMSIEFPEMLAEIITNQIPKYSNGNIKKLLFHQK

CCOC(=O)CSc1nc(-c2ccncc2)ccc1C#N
inactive: activity change, negative = inhibition [1] -1.16% | activity change, negative = inhibition [2] -7.89% | activity, negative = inhibition [3] 3.41% | Potency [4] > 20.6 µM

Nc1c(C(=O)NCc2ccco2)sc2nc(N3CCOCC3)c3c(c12)CCCC3
inactive: activity change, negative = inhibition [1] -27.5% | activity change, negative = inhibition [2] 16.8% | activity, negative = inhibition [3] -13.4% | Potency [4] > 20.6 µM

CCOC(=O)c1c(C)n(C)c2ccc(OC)c(NC(=O)CCN3CCSCC3)c12
inactive: activity change, negative = inhibition [1] 2.45% | activity change, negative = inhibition [2] 4.14% | activity, negative = inhibition [3] 7.06% | Potency [4] > 20.6 µM

CCN(CC)CCN1C(=O)C(=O)/C(=C(/O)c2ccc(F)cc2)C1c1cccnc1 (centres undefined)
inactive: activity change, negative = inhibition [1] 12.6% | activity change, negative = inhibition [2] 3.02% | activity, negative = inhibition [3] -0.766% | Potency [4] > 20.6 µM

COc1ccc(NC(=O)Nc2cccc(C(=O)N3CCOCC3)c2)cc1OC
inactive: activity change, negative = inhibition [1] 3.36% | activity change, negative = inhibition [2] -1.43% | activity, negative = inhibition [3] 0.00442% | Potency [4] > 20.6 µM

c1ccc(-n2c(Cc3cccnc3)nc3cnccc32)cc1
inactive: activity change, negative = inhibition [1] -10.4% | activity change, negative = inhibition [2] 15.3% | activity, negative = inhibition [3] 6.69% | Potency [4] > 20.6 µM

COc1ccc2c(c1OC)C(=O)OC2c1c(O)nc(SC)n(-c2ccccc2)c1=O (centres undefined)
inactive: activity change, negative = inhibition [1] -1.4% | activity change, negative = inhibition [2] -5.89% | activity, negative = inhibition [3] -3% | Potency [4] > 20.6 µM

O=CNC(=O)c1ccccc1C(=O)O
inactive: activity change, negative = inhibition [1] -3.37% | activity change, negative = inhibition [2] 3.48% | activity, negative = inhibition [3] 20.3% | Potency [4] > 20.6 µM

COC(=O)c1cc(Br)c(=O)n(-c2cc(C)on2)c1
inactive: activity change, negative = inhibition [1] 8.72% | activity change, negative = inhibition [2] 12.9% | activity, negative = inhibition [3] 7.11% | Potency [4] > 20.6 µM

COc1cccc(OC)c1-c1nn2c(-c3ccco3)nnc2s1
inactive: activity change, negative = inhibition [1] -10.9% | activity change, negative = inhibition [2] -8.25% | activity, negative = inhibition [3] -4.43% | Potency [4] > 20.6 µM

COc1cc([C@@H]2[C@H]3CN(C)CC=C3C(C#N)=C(N)C2(C#N)C#N)cc2c1OCO2
inactive: activity change, negative = inhibition [1] -11% | activity change, negative = inhibition [2] 9.82% | activity, negative = inhibition [3] 10.9% | Potency [4] > 20.6 µM

NC(=O)c1cc(-c2ccccc2)nc(Oc2ccccc2)n1
inactive: activity change, negative = inhibition [1] -14.4% | activity change, negative = inhibition [2] -25.9% | activity, negative = inhibition [3] -5.87% | Potency [4] > 20.6 µM

CN1CCN(c2ncnc3c2[nH]c2ccc(F)cc23)CC1
inactive: activity change, negative = inhibition [1] 7.75% | activity change, negative = inhibition [2] -5.03% | activity, negative = inhibition [3] 11.7% | Potency [4] > 20.6 µM

CC(=O)/C=C(\C)NCCNc1c(F)c(F)c(CO)c(F)c1F
inactive: activity change, negative = inhibition [1] -4.08% | activity change, negative = inhibition [2] 1.05% | activity, negative = inhibition [3] -2.87% | Potency [4] > 20.6 µM

CC(O)(C#CCN1CCOCC1)c1ccccc1 (centres undefined)
inactive: activity change, negative = inhibition [1] -0.153% | activity change, negative = inhibition [2] 8.45% | activity, negative = inhibition [3] 7.2% | Potency [4] > 20.6 µM

COC(=O)c1c(C)[nH]c(C(=O)OCc2ccc(F)cc2)c1C
inactive: activity change, negative = inhibition [1] 14.7% | activity change, negative = inhibition [2] 5.66% | activity, negative = inhibition [3] -8.92% | Potency [4] > 20.6 µM

Clc1ccc(-n2ncc3c(N4CCCC4)ncnc32)cc1
inactive: activity change, negative = inhibition [1] 3% | activity change, negative = inhibition [2] 6.28% | activity, negative = inhibition [3] -0.254% | Potency [4] > 20.6 µM

COc1cc(/C=N/n2nnnc2N)ccc1O
inactive: activity change, negative = inhibition [1] -2.54% | activity change, negative = inhibition [2] -23.8% | activity, negative = inhibition [3] -1.69% | Potency [4] > 20.6 µM

N#CC12CCCCC1CC1CCCCC1(C#N)N2Cc1ccccn1 (centres undefined)
inactive: activity change, negative = inhibition [1] 3.99% | activity change, negative = inhibition [2] -14.8% | activity, negative = inhibition [3] 19.1% | Potency [4] > 20.6 µM

OCCNC1=NCCN1
inactive: activity change, negative = inhibition [1] -9.49% | activity change, negative = inhibition [2] 3.37% | activity, negative = inhibition [3] 1.85% | Potency [4] > 20.6 µM

N/C(CCN1CCOCC1)=N/O
inactive: activity change, negative = inhibition [1] 18.7% | activity change, negative = inhibition [2] 2.54% | activity, negative = inhibition [3] -0.113% | Potency [4] > 20.6 µM

COc1cccc(C2=CC(c3ccccc3)n3ncnc3N2)c1 (centres undefined)
inactive: activity change, negative = inhibition [1] -21.4% | activity change, negative = inhibition [2] -15.1% | activity, negative = inhibition [3] -5.76% | Potency [4] > 20.6 µM

CSC(=Nc1ccccc1)C1=C(O)COC1=O
inactive: activity change, negative = inhibition [1] 3.1% | activity change, negative = inhibition [2] 4.52% | activity, negative = inhibition [3] -5.43% | Potency [4] > 20.6 µM

CCOC(=O)CSC1=C(C#N)C(c2ccc(OC)cc2)C2=C(CC(C)(C)CC2=O)N1 (centres undefined)
inactive: activity change, negative = inhibition [1] -15.4% | activity change, negative = inhibition [2] 7.5% | activity, negative = inhibition [3] -4.41% | Potency [4] > 20.6 µM

COc1ccc(NC2CC(=O)N(C)C2=O)cc1 (centres undefined)
inactive: activity change, negative = inhibition [1] 9.53% | activity change, negative = inhibition [2] -9.34% | activity, negative = inhibition [3] 11.9% | Potency [4] > 20.6 µM

COc1ccc(-c2cc(-c3ccccc3)n3ncnc3n2)cc1
inactive: activity change, negative = inhibition [1] -5.02% | activity change, negative = inhibition [2] -9.06% | activity, negative = inhibition [3] 1.12% | Potency [4] > 20.6 µM
